# Shn3 inh set2: inhibitors of Schnurri-3 3'UTR reporter in osteoblasts; hit rate 0.52% among 360,000; Clone20 osteoblast Shn3 3'UTR firefly luciferase, 24 h; inhibition, % at 12.5 µM;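 active = mean inhibition of at least 75% with every replicate also reaching 75%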;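 note: 0% = median of neutral control wells and 100% = pilot-screen positive control compound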
# EBV LMP1 NFkB: reduces LMP1-driven NF-kappaB luciferase signal; LMP1-induced NF-kappaB luciferase reporter cells, luminescence; inhibition, % at 12.5 µM; hit rate 0.69% among 350,000; AID 504558; in the data active = inhibition above about 41%;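 note: 0% = neutral control wells and 100% = reference inhibitor control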
# TRPM1 prom inh: MITF TRPM1 promoter inhibition in SK-MEL-5 cells; SK-MEL-5 TRPM1 promoter luciferase, 24 h; inhibition, % at 12.5 µM; hit rate 0.83% among 330,000;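 active = mean inhibition across replicates of 60% or more, whatever share of single replicates reaches that level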
# TROY signal inh: blocks TROY-dependent signaling in reporter cells; Q293 LMP1-TROYcd NF-kB luciferase reporter, 4 h; inhibition, % at 10 µM; hit rate 0.98% among 360,000;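 active = compounds whose plate-normalised and pattern-corrected inhibition of the luciferase reporter signal at the single screening dose is 50% or more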
# TWEAK-Fn14 inh: blocks TWEAK-Fn14 interaction in a reporter cell assay | inhibition, % at 10 µM | TWEAK-stimulated Fn14 reporter cells, luciferase luminescence, 8 h | hit rate 2% among 360,000 | AID 1159606; in the data active = inhibition above about 50%
# Peg3 promoter: Peg3 promoter activity inhibition; HeLa PEG-Prom luciferase reporter, luminescence, overnight; inhibition, % at 20 µM; hit rate 1.7% among 360,000;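 active = inhibition of at least 50% at 20 µM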
# An asterisk follows results filed as active; ? = inconclusive; . = no result given. In the library only some 4.1% were active in any assay of this set; here they are far more common.
SMILES,Shn3 inh set2,EBV LMP1 NFkB,TRPM1 prom inh,TROY signal inh,TWEAK-Fn14 inh,Peg3 promoter
Cc1cccc(C)c1Cn1c(C)c(C(=O)NCc2ccccc2C(F)(F)F)sc1=O,-1,.,.,-19,-8,8
Cc1ccc(C#N)c(SCc2nnc(-c3ccc(Cl)cc3)o2)n1,41,15,46,87*,98*,46
CC(C)(C)OC(=O)NCCCC[C@H](NC(=O)c1[nH]cnc1C(=O)Nc1ccc(Cl)cc1)C(=O)OC(C)(C)C,25,6,10,13,11,63*
O=C1C(Cl)=C(NCCCN2CCOCC2)C(=O)c2ccccc21,-5,-12,98*,-51,0,-49
O=C(Nc1sc2c(c1C(=O)O)CCC2)c1ccccc1,-15,-2,-10,-34,36,-144
Cc1cccc(NC(=O)c2ccc(Cl)c(S(=O)(=O)N3CCc4ccccc43)c2)n1,42,12,14,37,58*,16
C=COCCCNc1ncnc2sc(-c3ccccc3)cc12,52,16,6,-2,87*,13
Cc1ccc(CNC(=O)C2CCC(=O)N(CCc3ccc(Cl)cc3)C2)cc1 (stereo not drawn),-26,-25,-78,-30,-13,-156
COc1cccc(/C=N/NC(=O)c2c(C)nc3ccc(Br)cn23)c1O,?,63*,67*,-6,-21,49
COc1cccc(OCc2cc(/C=N/Nc3ccc(C(=O)O)cc3)ccc2OC)c1,40,0,6,-10,3,-138
O=C1COc2ccc(C(=O)COc3ccc([N+](=O)[O-])cc3)cc2N1,36,2,-6,11,-20,18
C=CCN(CC=C)C(=S)NC(=O)/C=C/c1ccccc1,7,0,-1,1,11,2
CCCc1sc(N/N=C/c2ccccn2)nc1-c1ccc(F)cc1,77,63*,63*,-9,-20,-42
CCOc1cccc2sc(N(CCN(C)C)C(=O)CCS(=O)(=O)c3ccccc3)nc12,-2,2,-8,24,-11,2
Cc1c(C(=O)NCCS(=O)(=O)N2CCN(c3ccccc3F)CC2)cccc1[N+](=O)[O-],-3,5,12,-31,25,33
Cc1ccc(S(=O)(=O)n2cnc3ccccc32)cc1[N+](=O)[O-],-5,29,-1,11,7,6
C=C1C(=O)[C@@]23[C@H](O)C[C@@H]4C(C)(C)CC[C@H](O)[C@]4(C)[C@@H]2C[C@H](O)[C@@H]1[C@H]3O,97*,-13,42,10,60*,43
CC1CN(S(=O)(=O)c2ccc(C(=O)Nc3nc(-c4cc5ccccc5o4)cs3)cc2)CC(C)O1 (stereo not drawn),87*,21,9,37,67*,32
NS(=O)(=O)c1cc(C(=O)OCC(=O)Nc2ccccc2[N+](=O)[O-])ccc1Cl,-17,5,-6,-10,-15,1
O=C(Cc1cccc(F)c1F)NC1CCCN(Cc2ccc(Cl)cc2)C1 (stereo not drawn),1,5,4,9,-7,18
Cc1cccc(CN2C(=O)/C(=C\c3ccc(C(=O)NCCCN4CCN(C)CC4)cc3)Oc3ccccc32)c1,12,-1,94*,-11,-173,87*
Cc1cccc(/N=C/c2c(O)n(Cc3ccc4c(c3)OCO4)c(=O)c3ccccc23)n1,1,0,-6,-3,44,-3
Cc1cccc(N2CCN(C(=O)CCn3c(=S)[nH]c4cc5c(cc4c3=O)OCO5)CC2C)c1 (stereo not drawn),-14,2,-10,20,47,63*
CS(=O)(=O)c1ccc(C(=O)OCc2nnc(-c3ccccc3)o2)cc1[N+](=O)[O-],7,-5,48,66*,66*,109*
COc1cc(CN2C[C@@H](CO)O[C@@H](n3cnc4c(N(C)C(C)C)ncnc43)C2)cc(OC)c1OC,-4,.,.,0,-6,-2
SMILES,Shn3 inh set2,EBV LMP1 NFkB,TRPM1 prom inh,TROY signal inh,TWEAK-Fn14 inh,Peg3 promoter
O=C(CCNS(=O)(=O)c1ccc(OC(F)(F)F)cc1)N1CCCC1,-6,-6,-1,4,-14,11
CNC(=O)c1[nH]cnc1C(=O)N[C@@H](CCCCNC(=O)OC(C)(C)C)C(=O)OC(C)(C)C,-24,44*,-17,-17,-4,6
CC(C)(C)c1ccc(C(=O)NCCNC(=O)c2ccco2)cc1,-2,-19,-7,-42,22,-17
CCC(=O)Nc1cccc(NC(=O)CSc2nc3c(c(=O)n(C)c(=O)n3C)n2C)c1,7,-6,-11,-2,38,-9
Cc1ccccc1OCC(=O)Nc1ccc(N2CCN(C(=O)c3ccco3)CC2)cc1,15,6,1,39,3,4
CC(=O)NCCC(=O)Nc1cc(S(=O)(=O)N2CCOCC2)ccc1Oc1ccccc1,0,0,-7,-8,3,3
O=C(Nc1ccc(F)cc1F)c1cc2nc3c(c(C(F)(F)F)n2n1)CCCC3,-41,-15,-21,68*,73*,-167
Cc1ccc(NC(=O)COc2ccc(Br)cc2CO)cc1S(=O)(=O)N1CCOCC1,12,6,8,11,8,30
O=C(N/N=C/c1ccc(F)cc1)c1cc(-c2ccc3c(c2)OCO3)n[nH]1,-2,7,-8,-12,-17,4
CCCCNc1c(-c2cccc(-c3cc(C(C)=O)cs3)c2)nc2ccc(C)cn12,14,13,5,25,40,62*
Cc1cccnc1NC(=O)CN1C(=O)COc2ccc(Cl)cc21,-6,-5,-13,-3,1,16
COC(=O)c1ccc(CN2C(=O)NC3(CCCc4ccccc43)C2=O)o1 (stereo not drawn),4,-5,3,17,5,0
COc1cc(/C=C(\C#N)c2ccccn2)ccc1OCc1ccccc1Cl,10,70*,-10,-10,20,-108
c1ccc(-c2csc3ncnc(NCc4ccccn4)c23)cc1,75,19,33,-14,65*,39
CC(=O)Nc1ccc(C=NNc2nnc(NN=Cc3ccc(NC(C)=O)cc3)c3ccccc23)cc1,8,45*,-1,38,56*,-77
O=C(CCN1C(=O)C2CCCCC2C1=O)N1CCN(S(=O)(=O)c2ccccc2)CC1 (stereo not drawn),-8,-1,6,12,6,3
Cc1c2ccccc2c(C)c2c1ccc1ccccc12,-53,-10,-71,-74,-1,69*
COc1cc(CNCCN2CCOCC2)ccc1OCc1ccccc1Cl,-17,-4,-9,.,101*,-10
O=C(CN(C(=O)c1csnn1)c1cccc2c1CCCC2)NCc1ccccc1,-9,3,5,13,29,28
Cc1ccc(-c2cc(C(=O)N3CCOCC3)no2)cc1,9,39,28,67*,86*,-8
Cc1csc(N=Nc2ccc(N(C)C)cc2)[n+]1[O-],5,55*,.,75*,86*,18
COc1ccccc1NC(=O)Nc1nc(CC(=O)N2CCN(c3ccc(F)cc3)CC2)cs1,35,-2,-2,40,51*,45
Cc1cccc(C(=O)OCC(=O)c2ccc3c(c2)OCO3)c1O,-101,-59,-120,-22,-24,-349
